Bioassay records (PubChem BioAssay)
Compounds with a hit are over-represented: about 12% of the library has one in this group of screens.
Sfp inh – blocks B. subtilis Sfp PPTase activity; Q9F4F7; Biochemical Sfp PPTase activity, qHTS; Potency, µM, without a hit: largest response in the series, negative = inhibition, most hits filed as inhibitors; hit rate 3.5% among 310,000;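 further: the enzyme is Sfp with the accession as filed and its product quenches rhodamine fluorescence; 0% = enzyme reaction without inhibitor and -100% = no enzyme wells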
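Step 1, compound plus 15 nM Sfp-PPTase, 15 min, room temperature. Step 2, add rhodamine-CoA (5 uM) and BHQ-2-YbbR (12.5 uM). Step 3, read 525/598 nm fluorescence at 0 and 30 min.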
G9a inh – blocks human histone lysine methyltransferase G9a | Q96KQ7 | AID 504332 | hit rate 8.8% among 350,000 | Potency, µM (series often up to 102 µM), without a hit: top-dose activity, negative = inhibition, hits mostly inhibitors | G9a H3K9 monomethylation, AlphaScreen, 2 h; further: on the % scale 0 is the no-effect control and ±100 the full control effect; nearly all actives have a fitted effect of over 75% in size
Target sequence (Q96KQ7 913-1193 limits assumed): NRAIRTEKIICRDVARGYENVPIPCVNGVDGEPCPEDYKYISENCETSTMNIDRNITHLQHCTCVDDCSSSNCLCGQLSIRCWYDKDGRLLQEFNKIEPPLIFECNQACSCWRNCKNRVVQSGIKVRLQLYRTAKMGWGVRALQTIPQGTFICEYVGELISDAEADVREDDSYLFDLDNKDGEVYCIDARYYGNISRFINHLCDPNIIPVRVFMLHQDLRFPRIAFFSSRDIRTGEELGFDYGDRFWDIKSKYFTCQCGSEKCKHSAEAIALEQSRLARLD
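Step 1: enzyme (final 20 nM) with compound, 15 min RT. Step 2: substrate peptide 500 nM and SAM 20 uM, 2 h RT. Step 3: anti-H3K9me1 antibody and AlphaScreen beads, 10 min, then plate read.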
HP1b binding inh – blocks HP1-beta chromodomain binding to methylated histone tails. P83916. AlphaScreen HP1-beta / biotin-H3K9me3 peptide binding. Potency, µM (highest dose often 114 µM), for inactives: at the highest dose activity change, negative = inhibition, hits mostly inhibitors. hit rate 0.56% among 390,000; further: nearly all actives have a fitted effect of over 70% in size
Target sequence (P83916 whole entry, looked up): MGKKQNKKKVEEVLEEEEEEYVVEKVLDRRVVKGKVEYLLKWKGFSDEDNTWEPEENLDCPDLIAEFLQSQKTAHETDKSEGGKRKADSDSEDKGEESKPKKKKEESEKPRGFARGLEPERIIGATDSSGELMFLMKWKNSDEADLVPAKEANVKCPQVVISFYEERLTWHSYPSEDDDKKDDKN
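Compound inhibition of the preformed complex between 50 nM HP1-beta and 50 nM biotinylated H3K9me3 peptide was read by AlphaScreen. Buffer was PBS pH 7.4 with 0.01% Tween-20. Incubations ran 30 min at room temperature, with 10 ug/mL donor/acceptor beads.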
JMJD2A Tudor inh – inhibitors of human JMJD2A Tudor domain. AlphaScreen JMJD2A-Tudor / H3K4me3 peptide binding. Potency, µM (highest dose often 114 µM), for the others: at the top dose activity change, negative = inhibition, usual class: inhibitors. O75164. hit rate 4.4% among 390,000; further: on the % scale 0 is the no-effect control and ±100 the full control effect; nearly all actives have a fitted effect of over 50% in size
PLK1 PBD inh – inhibitors of human PLK1 polo-box domain binding | Potency, µM, for the others: max response, negative = inhibition, actives largely listed as inhibitors | Plk1 PBD binding of FITC phosphopeptide, fluorescence polarization | P53350 | hit rate 2.8% among 360,000; further: series mostly up to about 57 µM; on the % scale 0 is the no-effect control and ±100 the full control effect; nearly all actives have a fitted effect of over 65% in size
BAZ2B inh – inhibitors of human BAZ2B bromodomain; Q9UIF8; hit rate 4.4% among 360,000; AlphaScreen BAZ2B-H3K14Ac peptide displacement; AID 504333; Potency, µM (titrated, usually from 114 µM), for inactives: top-dose activity change, negative = inhibition, usual class: inhibitors; further: on the % scale 0 is the no-effect control and ±100 the full control effect; nearly all actives have a fitted effect of over 60% in size
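Protein-peptide AlphaScreen: BAZ2B 50 nM, b-H3K14Ac 50 nM, 1x PBS pH 7.4 + 0.01% Tween-20. Preincubation 30 min RT; cpd 30 min RT (top 110 uM); beads 20 min RT, light-protected.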
* marks the source's active call; other numbers are inactive results; ! = not active in a repeat; [ ] = another dose, or the depositor's remark. The call rests on the fitted dose curve; in most records, active means well fitted curve in the direction sought with a large enough effect; inconclusive means small, poorly fitted or top-dose-only effect, or another doubt; inactive means no such curve, though single readings can be large; an effect the other way counts as inactive or inconclusive. Potency means the concentration at half of the fitted maximal effect.

O=c1[nH]c(=O)n(Cc2ccc(F)cc2)c(O)c1/C=N/Nc1ccccc1 was read as Sfp inh -8%, G9a inh 10µM*, HP1b binding inh 8%, JMJD2A Tudor inh -32%, PLK1 PBD inh -13% and BAZ2B inh -15%.
Screening O=C(Oc1ccccc1)N1CCC[C@@]2(CCN(Cc3ccccc3)C2)C1 returned Sfp inh 7% and G9a inh -3%[12.7 µM].
C=CC[n+]1c(-c2ccc(C)cc2)csc1Nc1c(C)n(C)n(-c2ccccc2)c1=O was read as Sfp inh -1%, G9a inh 18µM*, HP1b binding inh 4%, JMJD2A Tudor inh -27%, PLK1 PBD inh -17% and BAZ2B inh inconclusive.
N#Cc1ccc(C(=O)N2CCN(c3nc4ccc(F)cc4s3)CC2)cc1 was read as G9a inh 5%[59 µM], HP1b binding inh 40%, JMJD2A Tudor inh 0% and BAZ2B inh 0%.
For c1ccc(N2CC3(CCNCC3)C2)nc1 the results were Sfp inh -22% and G9a inh -8%[12.7 µM].
CCC(CC)N1CCN(Cc2nc3ccccc3c(=O)n2-c2ccc(F)cc2)CC1 was read as Sfp inh -5%, G9a inh 13%, HP1b binding inh 19%, JMJD2A Tudor inh -5%, PLK1 PBD inh -4% and BAZ2B inh -27%.
O=C(Nc1ccc(F)cc1)N1Cc2ccccc2-n2nncc2C1 was read as PLK1 PBD inh -18%.
O=c1[nH]c(=O)n(CCC2=CCCCC2)c(O)c1C=NC1CCN(Cc2ccccc2)CC1 was read as Sfp inh 2%, G9a inh 18%, HP1b binding inh 23%, JMJD2A Tudor inh -7%, PLK1 PBD inh -2% and BAZ2B inh 0%.
O=c1c2ccccc2cnn1Cc1n[nH]c(=S)n1C1CC2CCC1C2 (stereo not given) was read as Sfp inh 1%, G9a inh -132%[59 µM], HP1b binding inh 19%, JMJD2A Tudor inh 3.2µM*, PLK1 PBD inh -15% and BAZ2B inh -9%.
Screening CC1=Nc2ccccc2/C1=C/c1c(O)n(C)c(=O)[nH]c1=O returned Sfp inh 12%, HP1b binding inh 12%, JMJD2A Tudor inh -20%, PLK1 PBD inh inconclusive and BAZ2B inh -4%.
For COc1ccc(C=C2C(=O)NC(=S)NC2=O)cc1 the results were HP1b binding inh inconclusive, JMJD2A Tudor inh 89µM* and PLK1 PBD inh 9.5µM*.
Screening COc1ccc2[nH]cc(CCN(C)C)c2c1 returned Sfp inh -9%, G9a inh 56µM*!, HP1b binding inh 9%, JMJD2A Tudor inh -12%, PLK1 PBD inh 3% and BAZ2B inh 21%.
CCNC(=S)NCCC1=c2ccccc2=N/C1=C\c1c(O)n(C)c(=O)n(C)c1=O was read as Sfp inh 16µM*, G9a inh 10µM*, HP1b binding inh inconclusive, JMJD2A Tudor inh -34%, PLK1 PBD inh 1.1µM* and BAZ2B inh inconclusive.
Screening CC(C)CC(=O)Nc1ccc(C(=O)Cn2c(=O)oc3ccccc32)cc1 returned Sfp inh 6%, G9a inh -4%, HP1b binding inh 8%, JMJD2A Tudor inh -30%, PLK1 PBD inh -15% and BAZ2B inh inconclusive.
Screening COc1cc(C=C(C#N)C#N)cc(O)c1O returned G9a inh 2.5µM*.
For CC[C@@H]1CN2CCc3cc(OC)c(OC)cc3[C@H]2C[C@@H]1C[C@@H]1NCCc2cc(O)c(OC)cc21 the results were Sfp inh 2% and G9a inh -1%[21.5 µM].
C=C(C)CC1(CC)C(=O)NC(=S)NC1=O was read as HP1b binding inh -3%, JMJD2A Tudor inh -14% and PLK1 PBD inh -12%.
`CO/C1=C\C(C)=C\[C@@H](C)[C@@H](O)[C@@H](C)C/C(C)=C/C=C/[C@H](OC)[C@@H]([C@@H](C)[C@@H](O)[C@H](C)[C@@]2(O)C[C@@H](O)[C@H](C)C(C(C)C)O2)OC1=O` (stereo not given in full) gave Sfp inh -5%.
For NC1CCCC[C@H]1N (stereo not given in full) the results were Sfp inh 6%.
CN1CCN(S(=O)(=O)c2cccc(C(=O)N3CCN(c4ccccc4F)CC3)c2)CC1 was read as G9a inh 2µM*, HP1b binding inh 18%, JMJD2A Tudor inh -17%, PLK1 PBD inh -4% and BAZ2B inh 7%.
`COc1cc(/C=C2\C(=O)NC(=O)N(c3ccc(C)cc3)C2=O)cc(OC)c1O` gave Sfp inh 35µM*, G9a inh 20µM*, HP1b binding inh 25%, JMJD2A Tudor inh -3%, PLK1 PBD inh inconclusive and BAZ2B inh 4%.
For COc1cccc(C2=CC(c3cc(Br)ccc3F)n3nnnc3N2)c1 (stereo not given) the results were G9a inh 11µM*, HP1b binding inh 64%, JMJD2A Tudor inh -10% and BAZ2B inh 8%.
Screening Cc1cc(O)c(CN2CCN(c3ccccc3)CC2)cc1C returned Sfp inh 15%, G9a inh 22%[12.7 µM], HP1b binding inh 34%, JMJD2A Tudor inh -17%, PLK1 PBD inh 1% and BAZ2B inh -1%.
For CC(Cc1ccc(OCC(=O)O)cc1)NCC(O)c1cccc(Cl)c1 (stereo not given) the results were Sfp inh 5% and G9a inh 21%[12.7 µM].
CC(=O)[C@H]1CC[C@H]2[C@@H]3CC[C@H]4C[C@](C)(O)CC[C@]4(C)[C@H]3CC[C@]12C was read as Sfp inh 3% and G9a inh 7.9µM*!.
Screening COc1ccc(C(=O)C2CCCN(CC3CCCCC3)C2)cc1OC (stereo not given) returned PLK1 PBD inh -7%.
Screening O=C1NC(=S)NC(=O)C1c1ccccc1 returned HP1b binding inh inconclusive, JMJD2A Tudor inh 50µM* and PLK1 PBD inh 24µM*.
CCCN(CCC)c1c([N+](=O)[O-])cc(S(N)(=O)=O)cc1[N+](=O)[O-] was read as Sfp inh 14%.
Screening OC(CNC1CCCCCCC1)c1ccccc1 (stereo not given) returned Sfp inh -11%, G9a inh 14µM* and BAZ2B inh inconclusive.
